Common to all, as to test: NCI-60 one-dose screen, 48 h (100 = growth as untreated, 0 = no growth, -100 = all killed)
One assay relates to BT-549 breast. The conditions noted are these: 10 µM unless noted.
The test system of the next assay is MDA-MB-435 melanoma. Conditions: 10 µM unless noted.
Another assay relates to SW-620 colon. The conditions noted are these: 10 µM unless noted.
Another assay has as its system MCF7 breast. Conditions: 10 µM.
Another assay concerns HCT-116 colon. The conditions noted are these: 10 µM unless noted.
A further assay has as its system HCC-2998 colon. Conditions: 10 µM unless noted.
A further assay has as its system KM12 colon. Conditions: 10 µM unless noted.

SMILES strings stand for the structures. The panel holds about 83,000 compounds, 20% with a hit somewhere; the sample as a whole holds those more often.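 Results are percent growth after 48 hours of single-concentration exposure. 100 means growth as in untreated cells, lower positive values show inhibition; negative values down to -100 show cell death.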 Unmarked numbers belong to inactive results. The source made the active and inactive calls. Rule for the calls: active = growth percent below 10; inactive = the rest.

Take `O=c1c(-c2nc3ccccc3[nH]2)cc2ccccc2n1Cc1cn(Cc2ccc(F)cc2)nn1`: the growth in the assay with BT-549 breast was 22.4%; in the assay on MDA-MB-435 melanoma, -37% (active); in the assay with SW-620 colon it was 22.1%; with MCF7 breast, 14.5%; with HCT-116 colon it was -13.5% (active); in the assay on HCC-2998 colon it was -14.5% (active). In the assay with KM12 colon, the growth is 9.74% (active).
`O=S(=O)(c1ccccc1)n1cc2c(c1-c1ccccc1)CCc1sc(Nc3ccccc3)nc1-2`: the growth is 103% with BT-549 breast; 88% with MDA-MB-435 melanoma; 94.4% in the assay on SW-620 colon; 72.9% in the assay with MCF7 breast; 83.3% in the assay with HCT-116 colon; 110% in the assay on HCC-2998 colon. Further, the growth in the assay with KM12 colon is 82.7%.
In the case of `CC(C)C[C@H](C(=O)N[C@H](C(N)=O)C(C)C)N1CC=CCN(OCc2ccccc2)S1(=O)=O`, the growth with BT-549 breast was 98.5% [2.5 µM]; in the assay on MDA-MB-435 melanoma, 115% [2.5 µM]; with SW-620 colon, 102% [2.5 µM]; with HCT-116 colon, 83.2% [2.5 µM]; with HCC-2998 colon it was 108% [2.5 µM]; with KM12 colon, 114% [2.5 µM].
For the molecule `COCCN(C(=O)Cc1cccs1)C(C(=O)NCc1ccc(OC)cc1)c1ccc(C(C)C)cc1` (stereo unspecified), the growth in the assay on BT-549 breast was 93.9%; with MDA-MB-435 melanoma, 104%; in the assay with MCF7 breast, 85.4%; in the assay with HCT-116 colon it was 68.7%; in the assay with HCC-2998 colon it was 81.4%; in the assay with KM12 colon it was 84.2%.
As for `Nc1ccc(-c2nc3cc(Oc4ccc(Oc5ccc6[nH]c(-c7ccc(N)cc7)nc6c5)cc4)ccc3[nH]2)cc1`, the growth in the assay on BT-549 breast is 105%; in the assay on MDA-MB-435 melanoma, 109%; with MCF7 breast it was 85.1%; in the assay on HCT-116 colon, 97%; in the assay with HCC-2998 colon, 106%; in the assay on KM12 colon, 104%.
`O=C(/C=C/c1ccc(C(F)(F)F)cc1)c1ccc(Nc2nc(NCCO)nc(Nc3ccc(Cl)cc3)n2)cc1`: the growth in the assay on BT-549 breast is 57.9%; with MDA-MB-435 melanoma it was 47.7%; in the assay with MCF7 breast, -43.1% (active); in the assay on HCT-116 colon, -85.6% (active); in the assay on HCC-2998 colon, -30.2% (active); with KM12 colon, -51.2% (active).
Consider `COc1ccc(Cn2c(Br)c3c(c2-c2cc(OC)c(OC)c(OC)c2)CCc2sc(NC(=O)c4ccc(OC)cc4)nc2-3)cc1`, for which the growth in the assay on BT-549 breast was 96.1%; in the assay on MDA-MB-435 melanoma, 99.5%; in the assay on MCF7 breast, 91.5%; with HCT-116 colon, 90.8%; in the assay on HCC-2998 colon, 108%; with KM12 colon it was 94.2%.
For the molecule `COc1cc(/C=C2\CCC/C(=C\c3cc(CN4CCOCC4)c(O)c(OC)c3)C2=O)cc(CN2CCOCC2)c1O`, the growth in the assay on BT-549 breast was 52.5%; in the assay with MDA-MB-435 melanoma it was 27.4%; in the assay with MCF7 breast, 21.1%; in the assay with HCT-116 colon, 23.3%; in the assay on HCC-2998 colon it was 62.1%; in the assay on KM12 colon, 9.12% (active).
For the molecule `Cc1ccc2nc(NC(=O)CSC(=S)N3CCN(c4ccccc4)CC3)sc2c1`, the growth in the assay with BT-549 breast was 102%; in the assay with MDA-MB-435 melanoma, 111%; in the assay on SW-620 colon, 109%; with MCF7 breast it was 95%; in the assay with HCT-116 colon it was 95%; in the assay on KM12 colon it was 95.1%.
In the case of `COC(=O)c1ccc(NC(=O)CSc2nc3ccccc3c(=O)n2-c2ccccc2)cc1`, the growth with BT-549 breast is 94.4%; in the assay on MDA-MB-435 melanoma it was 104%; in the assay on SW-620 colon, 105%; in the assay on MCF7 breast, 106%; in the assay on HCT-116 colon, 97.7%; in the assay with KM12 colon, 99.8%.
For the molecule `O=C(Cc1ccccc1)NC(c1ccc(Cl)cc1)c1c(O)ccc2ccccc12` (stereo unspecified), the growth in the assay with BT-549 breast was 50%; in the assay with MDA-MB-435 melanoma, 6.36% (active); in the assay with SW-620 colon, 17.5%; in the assay on MCF7 breast it was 8.18% (active); with HCT-116 colon, 2.62% (active); in the assay on KM12 colon, 15.1%.
For the molecule `COc1ccc(/C=C/C(=O)c2ccc(Nc3nc(NCCO)nc(Nc4ccc(Cl)cc4)n3)cc2)cc1`, the growth in the assay with BT-549 breast is 61.3%; in the assay on MDA-MB-435 melanoma it was 65.4%; in the assay on MCF7 breast, 12.9%; in the assay with HCT-116 colon it was 19.8%; with HCC-2998 colon it was 57.2%; with KM12 colon, 41%.
On to `CCOC(=O)C1=C(C)c2ccc(OC)c(OC)c2C1`, for which the growth in the assay with BT-549 breast was 108%; in the assay with MDA-MB-435 melanoma, 112%; with SW-620 colon, 104%; with HCT-116 colon, 102%; in the assay on HCC-2998 colon it was 91.2%; in the assay with KM12 colon, 101%.
As for `COc1ccc(-c2c(-c3ccc(OC)c(O)c3)cnc3ncnn23)cc1`, the growth in the assay with BT-549 breast is 102%; in the assay with MDA-MB-435 melanoma it was 108%; in the assay on MCF7 breast it was 95.2%; with HCT-116 colon it was 98%; in the assay with HCC-2998 colon it was 109%; with KM12 colon, 102%.
With `C=C(C)CCC(C)N1CCC(N2CCC(C(=O)NCCc3ccccc3)CC2)CC1` (stereo unspecified), the growth in the assay with BT-549 breast was 64.5%; in the assay on MDA-MB-435 melanoma, -18.5% (active); with MCF7 breast, 9.23% (active); with HCT-116 colon it was 17.6%; with HCC-2998 colon, 131%; with KM12 colon, 24.8%.
With `COc1ccc(/C=C2\CCC/C(=C\c3ccc(OC)c(OC)c3)C2=O)cc1OC`, the growth is 13% with BT-549 breast; -8.1% (active) with MDA-MB-435 melanoma; -21.7% (active) with SW-620 colon; -68.3% (active) with HCT-116 colon; -30.1% (active) in the assay on HCC-2998 colon; -75.2% (active) in the assay on KM12 colon.
For the molecule `O=C(NCc1ccco1)C1CN(c2ccc(Cl)cc2)N(c2ccc(Cl)cc2)C1=O` (stereo unspecified), the growth in the assay with BT-549 breast was 51.9%; with MDA-MB-435 melanoma, -32.5% (active); in the assay with MCF7 breast, 14.2%; in the assay with HCT-116 colon it was 21.9%; with HCC-2998 colon, 76.1%; in the assay on KM12 colon, 22.3%.
`Clc1ccc(COc2ccc(Nc3ncnc4onc(-c5ccccc5)c34)cc2)cc1`: the growth in the assay with BT-549 breast was 89.1%; with MDA-MB-435 melanoma, 73.1%; with MCF7 breast it was 75.9%; in the assay with HCT-116 colon, 72.1%; in the assay with HCC-2998 colon it was 106%; in the assay with KM12 colon it was 88.9%.
For `COc1ccc(OC)c(NC(=O)/C(C#N)=C/c2ccco2)c1`, the growth was 84.5% with BT-549 breast; 98.8% in the assay on MDA-MB-435 melanoma; 106% in the assay with SW-620 colon; 47.9% in the assay on MCF7 breast; 95.1% in the assay on HCT-116 colon; 95.5% with KM12 colon.
